Most compounds without a hit are left out; they make up all but 9.4% or so of the library.
SMN2 splice up: increases expression of the SMN2 splice variant. HEK293 SMN2-luciferase splicing reporter, luminescence, 30-36 h. Potency, µM (series often up to 46.1 µM), inactives show at the top dose activity change, positive = activation, usual class: activators. hit rate 2.8% among 210,000. AID 1458; also: % of control where 0% means no effect; nearly all actives have a fitted effect of over 55% in size
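qHTS luciferase splicing reporter: luminescence rises when SMN2 exon 7 is included in transfected HEK293 cells. Compound exposure lasted 30-36 h at 37C, with 4.5 mM final sodium butyrate as control, followed by a ONE-Glo read.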
Rab9 promoter act: Rab9 promoter activation. Huh7 Rab9 promoter-luciferase reporter, luminescence, 24 h. Potency, µM (titrated, usually from 9.22 µM), for inactives: at the top dose activation, negative = inhibition, usual class: activators. hit rate 2.8% among 320,000. AID 485297; also: % of control where 0% means no effect; nearly all actives have a fitted effect of over 60% in size
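Using Huh7 cells stably transfected with Rab9 promoter–luciferase, compounds were incubated 24 h at 37 °C, 5% CO2; luciferase luminescence was read 10 min after reagent addition.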
NPC1 promoter act: activators of NPC1 promoter | Huh7 NPC1 promoter luciferase reporter, 24 h | hit rate 2.4% among 320,000 | Potency, µM (top dose mostly 9.22 µM), without a hit: at the top dose activation, usual class: activators; also: % of control where 0% means no effect; nearly all actives have a fitted effect of over 60% in size
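Huh7 cells stably carrying NPC1 promoter–luciferase, plated in Opti-MEM with 10% FBS for 2 h, were exposed to compound in DMSO for 24 h at 37 °C; luciferase reagent was added for 10 min and luminescence read.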
ELG1 DNA repair: inhibitors of ELG1-dependent DNA repair in HEK293T cells. HEK293T ELG1-luciferase reporter, luminescence, 16 h; DNA damage induced by 5-fluorouridine. Potency, µM (top dose mostly 46.1 µM), inactives show top-dose activity change, negative = inhibition, hits mostly inhibitors. hit rate 2.3% among 330,000. AID 504467; also: % is scaled to controls: 0 for no effect and ±100 for the full control effect; nearly all actives have a fitted effect of over 55% in size
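5-Fluorouridine DNA damage + compound/DMSO, 2,000 cells/well, 16 h, 37 °C/5% CO2. ONE-Glo, 30 min RT, luminescence. Readout = decrease in reporter signal.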
ELG1 genotoxic: induces genotoxicity in HEK293T cells with luciferase-tagged ELG1 | hit rate 1.3% among 330,000 | AID 504466 | Potency, µM (series often up to 46 µM), without a hit: at the top dose activity change, positive = activation, usual class: activators | HEK293T ELG1-luciferase reporter, luminescence, 16 h; also: % of control where 0% means no effect; nearly all actives have a fitted effect of over 60% in size
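HEK293T cells expressing luciferase-tagged ELG1 were treated with compound or DMSO for 16 hr at 37°C. Luciferase activity was then read after 30 min with ONE-Glo at room temperature; rising signal flags genetic stress.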
FLuc counter: firefly luciferase modulation, counter-screen for miR-21 project; purified FLuc, Km substrates, luminescence inhibition; hit rate 6.9% among 360,000; P08659; Potency, µM (series often up to 57.5 µM), inactives show top-dose activity change, negative = inhibition, actives largely listed as inhibitors;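 also: plate controls were vehicle for no effect and reference inhibitor for full effect; nearly all actives have a fitted effect of over 55% in size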
Target sequence (P08659 whole entry, looked up): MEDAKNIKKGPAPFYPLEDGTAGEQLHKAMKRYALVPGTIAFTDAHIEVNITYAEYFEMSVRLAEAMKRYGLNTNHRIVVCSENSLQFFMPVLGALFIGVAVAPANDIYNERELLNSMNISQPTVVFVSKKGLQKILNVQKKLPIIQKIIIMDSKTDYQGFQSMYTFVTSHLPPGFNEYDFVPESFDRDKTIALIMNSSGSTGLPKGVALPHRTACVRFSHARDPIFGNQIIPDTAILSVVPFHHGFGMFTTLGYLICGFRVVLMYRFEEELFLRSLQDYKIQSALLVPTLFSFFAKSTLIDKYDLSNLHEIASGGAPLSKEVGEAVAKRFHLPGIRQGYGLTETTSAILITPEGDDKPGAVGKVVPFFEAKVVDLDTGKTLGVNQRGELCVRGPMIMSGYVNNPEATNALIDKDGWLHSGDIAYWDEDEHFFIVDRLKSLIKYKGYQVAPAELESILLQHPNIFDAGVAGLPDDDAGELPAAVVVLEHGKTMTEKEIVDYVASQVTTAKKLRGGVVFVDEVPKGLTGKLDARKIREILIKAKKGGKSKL
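Purified P. pyralis luciferase (10nM final) with 10uM D-luciferin and 10uM ATP (Km levels) in 50mM Tris acetate pH 7.5, 10mM Mg acetate, 0.01% Tween-20, 0.05% BSA; qHTS 6-point titration, ~60 µM downward; luminescence read.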
Active calls of the source: *; ? = inconclusive; / = no result given; [ ] = remark or other dose. Calls follow the shape of the dose curve; as a rule, active = well fitted curve in the direction sought with a large enough effect; inconclusive = small, poorly fitted or top-dose-only effect, or another doubt; inactive = no such curve, though single readings can be large; an effect the other way counts as inactive or inconclusive. Potency is read from the fitted curve at half-maximal effect.

SMILES	SMN2 splice up	Rab9 promoter act	NPC1 promoter act	ELG1 DNA repair	ELG1 genotoxic	FLuc counter
O=C(NCc1cccnc1)[C@@H]1[C@@H](C(=O)O)[C@H]2CC[C@@H]1O2	-12%[9.22 µM]	/	/	/	/	/
COc1cccc(-n2c(SCC(=O)Nc3sc4c(c3C(N)=O)CCC4)nc3ccccc3c2=O)c1	-9%	3%	-13%	6.5µM*	-1%	-13%
CCOC(=O)CCN(c1ccccc1)S(=O)(=O)c1cc(-c2cc(C)no2)ccc1C	/	/	/	/	/	-11%
O=C(CSc1cn(CCNC(=O)c2ccccc2F)c2ccccc12)Nc1ccc2c(c1)OCCO2	-16%	/	/	/	/	13µM*
O=S1(=O)N=C(Nc2nncs2)c2ccccc21	-11%	-1%	-2%	5%	-1%	19µM*
CCCCOc1ccc(CSc2ncn[nH]2)cc1	10%	?	?	?	14%	7.6µM*
O=S(=O)(c1ccc(Cl)c(NC(=S)N/N=C/c2ccc(O)cc2)c1)N1CCOCC1	-63%	1%	-7%	23µM*	-6%	17µM*
Cc1cccc(OCc2n(CC(=O)OC3CC(C)CCC3C(C)C)c3ccccc3[n+]2C)c1 (centres undefined)	/	-12%	-8%	?	-13%	-1%
CCn1cc(/C=C(\NC(=O)c2ccccc2Cl)C(=O)NCCN2CCOCC2)c2ccccc21	/	-1%	1%	-3%	-3%	17µM*
Cc1nnc(N2CCC(C(=O)N3CCCCC3)CC2)c2nn(-c3ccccc3)c(C)c12	/	/	/	/	/	-7%
COc1cc(-c2nc(-c3ccccc3)c(-c3cc([N+](=O)[O-])ccc3C)[nH]2)cc(OC)c1OC	16%	-3%	-2%	7.3µM*	-5%	-8%
CCc1c(C)nc2cc(-c3ccc(Cl)cc3)[nH]n2c1=O	/	?	4µM*	?	?	8.5µM*
CCN(CC)CCN1C(=O)C(=O)/C(=C(/O)c2ccc(OC)cc2)C1c1ccco1 (centres undefined)	/	6%	15%	?	3%	?
Cc1c(NC(=O)c2ccc3c(c2)C(=O)N(CC2CCCO2)C3=O)cccc1C(=O)O (centres undefined)	15%	1%	-3%	?	2%	15µM*
Cc1cccc(C(=O)Nc2nnc(S(=O)(=O)N3CCOCC3)s2)c1	/	11%	8%	16%	4%	-18%
O=C(Cn1c(=O)oc2cc(S(=O)(=O)N3CCCCCC3)ccc21)Nc1cccc(C(F)(F)F)c1	/	/	/	/	/	-6%
C=CCN1C(c2ccccc2)=CS/C1=C(\C#N)c1nnc2n1CCCCC2	11%	-8%	8%	11µM*	-13%	-3%
C/C(=N/NC(=O)c1cccc(N2CCCC2=O)c1)c1ccc(Br)cc1	/	-2%	1%	-6%	6%	15µM*
CCN1CCN(c2ccc(NC(=O)c3ccco3)cc2Cl)CC1	/	?	?	?	?	17µM*
CCC(C)Sc1ccc(-c2nc3ccc(C)cn3c2NCc2ccccc2)cc1OC (centres undefined)	/	-3%	-7%	?	-7%	15µM*
COC(=O)c1cccc(NC(=O)CSc2nnc(COc3ccc(C#N)cc3)n2-c2ccccc2)c1	-34%	-4%	-3%	?	-9%	0%
COC(=O)/C=C1\C(=O)N(c2nc3ccc(OC)cc3s2)C(=S)N1c1ccc(F)cc1	16%	2%	2%	?	1%	1%
Cc1ccc(Cn2ccc(NC(=O)c3noc4c3CCCCC4)n2)cc1	-32%	1%	16%	-4%	2%	?
Cc1ccc(Cn2cc(SCC(=O)Nc3nccs3)c3ccccc32)cc1	2%	?	?	?	?	?
COc1ccc2c(c1)-c1nc(NC(=O)c3ccc(OC)c(Br)c3)sc1CC2	-22%	/	/	/	/	-2%
SMILES	SMN2 splice up	Rab9 promoter act	NPC1 promoter act	ELG1 DNA repair	ELG1 genotoxic	FLuc counter
CCC(=O)Nc1cccc(C(=O)OCC(=O)c2ccccc2Cl)c1	26%	?	3.2µM*	?	?	7.6µM*
O=C(/C=C/c1cccc(Br)c1)c1ccc2c(c1)OCO2	/	5%	-2%	?	?	11µM*
N/C(=N\OC(=O)c1ccc(Cl)cc1)c1ccc(Cl)cc1	?	?	?	?	?	3µM*
CN(C)c1ccc(CNC(=O)CN2C(=O)C3CCCCN3c3ccc(C(=O)N4CCCC4)cc32)cc1 (centres undefined)	/	/	/	/	/	-7%
Cc1ccc(NC(=O)c2cc(C(=O)c3cc(Cl)ccc3O)cn(-c3ccc(C)cc3)c2=O)cc1	-65%	-12%	-2%	26µM*	-10%	3%
O=C(Nc1cccc(C(F)(F)F)c1)c1ccco1	26%	-6%	2%	-7%	4%	-19%
Cc1c(C(=O)NCc2ccco2)oc2c(F)cccc12	/	-4%	1%	11%	3%	0%
CC1CCCCN1C(=O)C1CC(c2ccc(F)cc2)=NO1 (centres undefined)	/	2µM*	?	?	18%	21µM*
COc1cc(C2CC(=O)N(Cc3ccc(F)cc3)c3ccccc3S2)cc(OC)c1OC (centres undefined)	-32%	/	/	/	/	-13%
Cc1ccccc1Cn1c(CN2CCc3ccccc3C2)nc2c1c(=O)n(C)c(=O)n2C	-39%	-1%	-4%	13µM*	-4%	6%
Cc1cc(C)c(NC(=O)COc2ccccc2C(=O)Nc2ccc3c(c2)oc2ccccc23)c(C)c1	-4%	0%	-4%	1%	13%	13µM*
COc1ccc2c(c1)CC/C(=C\Nc1ccc3c(c1)OCO3)C2=O	35µM*	2.5µM*	3.5µM*	?	8%	1.2µM*
CC(C)NC(=O)/C(C#N)=C/c1ccc2c(c1)OCCO2	2%	4%	-2%	?	23%	9.5µM*
CCOc1ccc2nc(NC(=O)c3ccoc3C)sc2c1	2.5µM*	0.5µM*	0.56µM*	?	?	0.48µM*
COc1cc2c(cc1OC)-c1c(oc3cc(O)cc(O)c3c1=O)CO2	-33%	/	/	/	/	/
CCN(Cc1nc2cc(Cl)ccc2c(=O)[nH]1)C(=O)c1cccc(NC(=O)c2cccs2)c1	/	-1%	0%	16µM*	-9%	?
CCC(C)NC(=O)CSc1nc2n[nH]c(C)c2c(=N)n1-c1cc(Cl)ccc1C (centres undefined)	/	/	/	/	/	1%
O=C(N/N=C/c1ccccc1C(=O)O)c1cccc(S(=O)(=O)N2CCOCC2)c1	/	1%	1%	1%	1%	12µM*
COc1ccccc1NC(=O)Nc1ccc2c(c1)OCCO2	?	24%	19%	?	12%	12µM*
CCN(Cc1ccccc1)C(=O)C1CCC(CNS(=O)(=O)c2ccc3c(c2)CCCC(=O)N3)CC1 (centres undefined)	/	/	/	/	/	6%
COc1cccc(-c2ccc(-c3noc(-c4cccs4)n3)c(OC)n2)c1	/	26%	21%	?	?	11µM*
Cc1ccc(C(=O)c2cn(CC(=O)NCc3ccccc3Cl)c3nc(C)ccc3c2=O)cc1	/	/	/	/	/	-3%
COc1cccc(CNC(=O)c2cccc(S(=O)(=O)N3CCN(c4ccc(F)cc4)CC3)c2)c1	/	3%	-2%	?	29%	3%
COc1ccccc1NC(=O)C1=C(C)Nc2nc(SCc3ccccc3)nn2C1c1cccnc1 (centres undefined)	6%	/	/	/	/	0%
CNc1oc(-c2ccc(Cl)cc2)nc1C#N	13%	?	?	?	?	11µM*

High-throughput results deposited in PubChem by National Center for Advancing Translational Sciences (NCATS).
